From the supplement of paper PMC8975748
Where a name gives a salt, the structure may show the parent alone. ± gives the standard deviation of the averaged measurements.

Key:
[1] = test system: Saccharomyces cerevisiae BY4741 SeMeCo community; assay: mean cell size (pixel area) (pixels); higher = larger cells; settings: 10 µM; 24 h; SM minimal medium
Summary of the method: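 A fluorescent Saccharomyces cerevisiae BY4741 community carrying four plasmids was used, with each plasmid complementing one auxotrophy and bearing a fluorescent marker. An overnight preculture at OD600 = 1.0 was diluted to OD600 = 0.3, and 70 µl went into 384-well plates acoustically predosed with drug (final 10 µM) in SM medium for 24 h. After paraformaldehyde fixation, cells were imaged by automated confocal microscopy and analysed in Harmony, giving the mean cell pixel area per well. Each value is the average of 3 replicates. Same SeMeCo high-content imaging drug screen: Selleck FDA-approved drugs at 10 µM, 24 h in SM medium, 384-well plates, 3 replicates.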

[2] = test system: Saccharomyces cerevisiae BY4741 SeMeCo community; assay: z-score of prototroph abundance vs DMSO median; higher = larger share of this subpopulation than in DMSO controls; settings: 10 µM; 24 h; SM minimal medium; subpopulation (auxotrophy): Prototroph
Summary of the method: (§1)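 A Saccharomyces cerevisiae BY4741 community carried four plasmids, each restoring one auxotrophy and encoding a distinct fluorescent protein. It was pre-grown overnight to OD600 1.0, diluted to 0.3, and 70 µl was added to 384-well plates acoustically predosed with library drugs (10 µM final), then grown 24 h in minimal SM medium. Cells were paraformaldehyde-fixed and imaged by automated confocal microscopy, with single-auxotroph fluorescent strains setting thresholds and autofluorescence correction. Each subpopulation's abundance was scored as a z-score against the vehicle-well median.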

[3] = test system: Saccharomyces cerevisiae BY4741 SeMeCo community; assay: z-score of subpopulation abundance vs DMSO median, subpopulation auxotrophic for M; higher = larger share of this subpopulation than in DMSO controls; settings: 10 µM; 24 h; SM minimal medium; subpopulation (auxotrophy): M
Summary of the method: as §1

[4] = test system: Saccharomyces cerevisiae BY4741 SeMeCo community; assay: z-score of subpopulation abundance vs DMSO median, subpopulation auxotrophic for L; higher = larger share of this subpopulation than in DMSO controls; settings: 10 µM; 24 h; SM minimal medium; subpopulation (auxotrophy): L
Summary of the method: as §1

[5] = test system: Saccharomyces cerevisiae BY4741 SeMeCo community; assay: z-score of subpopulation abundance vs DMSO median, subpopulation auxotrophic for U; higher = larger share of this subpopulation than in DMSO controls; settings: 10 µM; 24 h; SM minimal medium; subpopulation (auxotrophy): U
Summary of the method: as §1

[6] = test system: Saccharomyces cerevisiae BY4741 SeMeCo community; assay: z-score of subpopulation abundance vs DMSO median, subpopulation auxotrophic for LU; higher = larger share of this subpopulation than in DMSO controls; settings: 10 µM; 24 h; SM minimal medium; subpopulation (auxotrophy): LU
Summary of the method: as §1

[7] = test system: Saccharomyces cerevisiae BY4741 SeMeCo community; assay: z-score of subpopulation abundance vs DMSO median, subpopulation auxotrophic for LM; higher = larger share of this subpopulation than in DMSO controls; settings: 10 µM; 24 h; SM minimal medium; subpopulation (auxotrophy): LM
Summary of the method: as §1

[8] = test system: Saccharomyces cerevisiae BY4741 SeMeCo community; assay: z-score of subpopulation abundance vs DMSO median, subpopulation auxotrophic for HM; higher = larger share of this subpopulation than in DMSO controls; settings: 10 µM; 24 h; SM minimal medium; subpopulation (auxotrophy): HM
Summary of the method: as §1

[9] = test system: Saccharomyces cerevisiae BY4741 SeMeCo community; assay: z-score of subpopulation abundance vs DMSO median, subpopulation auxotrophic for HU; higher = larger share of this subpopulation than in DMSO controls; settings: 10 µM; 24 h; SM minimal medium; subpopulation (auxotrophy): HU
Summary of the method: as §1

[10] = test system: Saccharomyces cerevisiae BY4741 SeMeCo community; assay: z-score of subpopulation abundance vs DMSO median, subpopulation auxotrophic for HL; higher = larger share of this subpopulation than in DMSO controls; settings: 10 µM; 24 h; SM minimal medium; subpopulation (auxotrophy): HL
Summary of the method: as §1

[11] = test system: Saccharomyces cerevisiae BY4741 SeMeCo community; assay: z-score of subpopulation abundance vs DMSO median, subpopulation auxotrophic for HLU; higher = larger share of this subpopulation than in DMSO controls; settings: 10 µM; 24 h; SM minimal medium; subpopulation (auxotrophy): HLU
Summary of the method: as §1

[12] = test system: Saccharomyces cerevisiae BY4741 SeMeCo community; assay: z-score of subpopulation abundance vs DMSO median, subpopulation auxotrophic for LUM; higher = larger share of this subpopulation than in DMSO controls; settings: 10 µM; 24 h; SM minimal medium; subpopulation (auxotrophy): LUM
Summary of the method: as §1

[13] = test system: Saccharomyces cerevisiae BY4741 SeMeCo community; assay: z-score of subpopulation abundance vs DMSO median, subpopulation auxotrophic for HLUM; higher = larger share of this subpopulation than in DMSO controls; settings: 10 µM; 24 h; SM minimal medium; subpopulation (auxotrophy): HLUM
Summary of the method: as §1

[14] = test system: Saccharomyces cerevisiae BY4741 SeMeCo community; assay: z-score of subpopulation abundance vs DMSO median, subpopulation auxotrophic for H; higher = larger share of this subpopulation than in DMSO controls; settings: 10 µM; 24 h; SM minimal medium; subpopulation (auxotrophy): H
Summary of the method: as §1

[15] = test system: Saccharomyces cerevisiae BY4741 SeMeCo community; assay: z-score of subpopulation abundance vs DMSO median, subpopulation auxotrophic for UM; higher = larger share of this subpopulation than in DMSO controls; settings: 10 µM; 24 h; SM minimal medium; subpopulation (auxotrophy): UM
Summary of the method: as §1

[16] = test system: Saccharomyces cerevisiae BY4741 SeMeCo community; assay: z-score of subpopulation abundance vs DMSO median, subpopulation auxotrophic for HLM; higher = larger share of this subpopulation than in DMSO controls; settings: 10 µM; 24 h; SM minimal medium; subpopulation (auxotrophy): HLM
Summary of the method: as §1

[17] = test system: Saccharomyces cerevisiae BY4741 SeMeCo community; assay: z-score of subpopulation abundance vs DMSO median, subpopulation auxotrophic for HUM; higher = larger share of this subpopulation than in DMSO controls; settings: 10 µM; 24 h; SM minimal medium; subpopulation (auxotrophy): HUM
Summary of the method: as §1

Row | SMILES | mean cell size [1] | z-score of prototroph abundance [2] | z-score of subpopulation abundance [3] | z-score of subpopulation abundance [4] | z-score of subpopulation abundance [5] | z-score of subpopulation abundance [6] | z-score of subpopulation abundance [7] | z-score of subpopulation abundance [8] | z-score of subpopulation abundance [9] | z-score of subpopulation abundance [10] | z-score of subpopulation abundance [11] | z-score of subpopulation abundance [12] | z-score of subpopulation abundance [13] | z-score of subpopulation abundance [14] | z-score of subpopulation abundance [15] | z-score of subpopulation abundance [16] | z-score of subpopulation abundance [17]
1 | CS(=O)(=O)c1ccc([C@@H](O)[C@@H](CO)NC(=O)C(Cl)Cl)cc1 [Thiamphenicol] | 12.41 ± 0.061 | 0.25 | -0.68 | 0.13 | 0.59 | 0.67 | -0.48 | -0.5 | 0.15 | -0.52 | -0.36 | -0.6 | -0.23 |  |  |  | 
2 | CCC(C)n1ncn(-c2ccc(N3CCN(c4ccc(OCC5COC(Cn6cncn6)(c6ccc(Cl)cc6Cl)O5)cc4)CC3)cc2)c1=O (stereo not drawn) [Itraconazole] | 11.93 ± 0.1 | -10.4 | 0.3 | 0.48 | -0.83 | -0.44 |  | 7.45 | 7.89 | 17.3 | 7.28 | 6.18 |  | 18.3 | 11.4 |  | 
3 | O=C(CCCN1CCN(c2ccccn2)CC1)c1ccc(F)cc1 [Azaperone] | 12.29 ± 0.072 | -0.1 | 0 |  | 0.07 | 0.24 | 0.61 | -0.63 | 0.16 | -0.42 | -0.03 | 0.38 | 0.31 | -0.28 | 0.85 | -0.5 | 1.31
4 | CC1(C)S[C@@H]2[C@H](NC(=O)[C@H](N)c3ccc(O)cc3)C(=O)N2[C@H]1C(=O)O [Amoxicillin trihydrate] |  | -0.1 | 0.05 | 0.15 | 0.03 | 0.61 |  | -0.15 | 0.31 | -0.69 | 0.3 | 0.38 | -0.21 | -0.05 | 0.19 |  | -0.08
5 | C=C[C@H]1CN2CC[C@H]1C[C@@H]2[C@@H](O)c1ccnc2ccc(OC)cc12 [Quinidine sulfate] | 12.4 ± 0.13 | -1.18 | 1.1 |  | -1.29 | 0.61 | 2.28 | 1.23 | -0.47 |  | 1.39 | 1.53 | 2.36 | 0.89 | 0.08 | 1.12 | 0.61
6 | CCn1cc(C(=O)O)c(=O)c2cc(F)c(N3CCNCC3)nc21 [Enoxacin Sesquihydrate] | 12.2 ± 0.23 | -0.92 | 0.76 |  | 1.2 | 0.91 | 0 | 0.03 | 0.47 | -0.59 | -0.17 | 0.36 | -0.27 | -1.49 |  | -0.85 | 0.88
7 | Cc1cc(C)nc(NS(=O)(=O)c2ccc(N)cc2)n1 [Sulfamethazine] | 12.5 ± 0.25 | 0 | 0.92 |  | -0.82 | -0.83 | 0.84 | 0.43 | -0.43 | -0.28 | 0.31 | -0.16 | 0.42 |  | -0.43 | 0.59 | -0.1
8 | Cc1cc(NS(=O)(=O)c2ccc(N)cc2)nc(C)n1 [sulfaisodimidine] | 12.1 ± 0.25 | -0.51 | 0.59 | 0.19 | 0.36 | 0.99 | 0.12 |  | 0.09 |  | 0.38 | 0.42 | 0.48 | -1.29 |  |  | 
9 | CN1C2CCCC1CC(NC(=O)c1nn(C)c3ccccc13)C2 (stereo not drawn) [Granisetron HCl] | 11.8 ± 0.16 | -0.01 | -0.02 |  | -1.1 | -0.06 | 0.45 | 0.45 | -0.52 | 0.42 | 0.66 | 0.06 | -0.37 | 1.08 | -0.36 | -0.26 | 0.03
10 | CC[N+](CC)(CC)CCOc1cccc(OCC[N+](CC)(CC)CC)c1OCC[N+](CC)(CC)CC [Gallamine Triethiodide] |  | 0.05 | 0.42 | -0.79 | 0.76 | 0.16 | -0.42 | -0.01 | 0.25 | -1.15 | 0.07 | -0.03 | -0.08 | -0.16 | 0.33 |  | 0.25
11 | COc1ccc(-c2nc3cc(C4=NNC(=O)CC4C)ccc3[nH]2)cc1 (stereo not drawn) [Pimobendan] | 12.31 ± 0.12 | -0.89 | 0.83 |  | -0.84 | 0.46 | 1.71 | 0.78 | -0.28 | 0.79 | 1.42 | 1.6 | 1.6 | 0.76 | -0.05 | 0.33 | 0.52
12 | CN[C@H]1C(=O)N[C@@H]2Cc3ccc(cc3)Oc3cc4cc(c3O[C@@H]3O[C@H](C(=O)O)[C@@H](O)[C@H](O)[C@H]3NC(=O)CCCCCCCCC(C)C)Oc3ccc(cc3Cl)[C@@H](O)[C@@H]3NC(=O)[C@H](NC(=O)[C@@H]4NC(=O)[C@@H](NC2=O)c2cc(cc(O)c2Cl)Oc2cc1ccc2O)c1ccc(O)c(c1)-c1c(O[C@H]2O[C@H](CO)[C@@H](O)[C@H](O)[C@@H]2O)cc(O)cc1[C@@H](C(=O)NCCCN(C)C)NC3=O [Dalbavancin] | 12.8 ± 0.072 | -0.15 | -4.48 | -0.21 | 1.53 | -0.56 | -1.16 |  | 3.63 | 1.2 | 2.43 | 0.72 |  | 4.04 | -0.56 |  | 
13 | O=c1ccc2ccc(OCCCCN3CCN(c4cccc5sccc45)CC3)cc2[nH]1 [Brexpiprazole] | 12.35 ± 0.092 | -0.62 | 0.05 |  | 0.84 | 0.27 | 0.35 | 0.35 | 1.54 | -0.02 | -0.45 | 1.05 | -0.98 | 0.96 | 1.41 | -0.13 | 0.25
14 | CN(C)c1cc(NC(=O)CNC(C)(C)C)c(O)c2c1CC1CC3C(N(C)C)C(=O)C(C(N)=O)=C(O)C3(O)C(=O)C1=C2O (stereo not drawn) [Tigecycline] |  |  | -1.16 | -1.67 | 0.22 | -0.07 | -0.64 | -0.15 | 1.34 | -0.79 | -0.27 | -0.85 | -0.04 | 0.59 | -0.23 |  | -0.19
